Several values for one entry are separate records, joined by “and”; a condition that tells them apart may be missing. Equal entries are not always repeated. Screen size: about 330,000 compounds; about 1,900 (0.58%) were called active. Roughly 4% stayed inconclusive and do not appear here. No stated cut-off is given here; in the data, inconclusive means inhibition above about 70% without an active follow-up result; inactive means below that. A selection follows. Entries with a potency or affinity are not part of this list.
test: M. tuberculosis growth inhibition, HTS (AID 449762);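 further: bacterial growth assessed after seven days of incubation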; conditions: M. tuberculosis H37Rv growth inhibition, 7H9 media; at 25 µM; hits give high values

SMILES | inhibition
Cc1c(NC(=O)c2cc(Br)ccc2Cl)cccc1-n1cnnn1 | -0.54% (inactive)
CCn1c(=O)c(CCC(=O)N2CCOCC2)c(C)c2c(C)nn(-c3ccccc3)c21 | 12.3% (inactive)
CCn1c(=O)c(CCC(=O)N2CCN(c3ccccn3)CC2)c(C)c2c(C)nn(-c3ccccc3)c21 | 9.63% (inactive)
Cc1cc(Cl)nc(-n2nc(C)cc2C)n1 | 4.9% (inactive)
Cc1cc(C)nc(-n2nc(C)cc2NC(=O)CN2CCCC2)n1 | 3.62% (inactive)
Cc1cc(C)nc(-n2nc(C)cc2NC(=O)CN2CCCC(C)C2)n1 (stereo not given) | -1.78% (inactive)
Cc1cc(C)n(-c2nc3ccccc3nc2N2CCC(C)CC2)n1 | 1.26% (inactive)
N/C(=N\S(=O)(=O)c1cc(C(F)(F)F)cc(C(F)(F)F)c1)c1ccncc1 | 1.58% (inactive)
CCc1nnc(NC(=O)CSC(=S)N2CCOCC2)s1 | -7.36% (inactive)
CCOc1ccc(-n2ccc(=O)c(C(=O)O)n2)cc1 | -0.69% (inactive)
S=c1nc2ccccc2c2nc(-c3ccccc3Br)[nH]n12 | 8.46% (inactive)
Cc1ccccc1-c1nc2c3ccccc3nc(=S)n2[nH]1 | 14.3% (inactive)
CCOCCn1c(C)c(C(=O)OCC)c2cc(O)c3ccccc3c21 | 9.34% (inactive)
Cn1cnnc1SCc1ccccc1Br | -3.04% (inactive)
Cn1cnnc1SCc1cccc(Br)c1 | 1.07% (inactive)
CCOc1ccc(S(=O)(=O)NN=C2CCN(C(C)=O)CC2)cc1 | 10.4% (inactive)
CCN1CCN(C(=O)/C=C/c2ccc(C)o2)CC1 | -7.62% (inactive)
Cc1ccc(/C=C/C(=O)N2CCCC(C(N)=O)C2)o1 (stereo not given) | 7.73% (inactive)
COc1ccc(CCNC(=O)C2CCCN(c3ncnc4c3nc3n4CCCCC3)C2)c(OC)c1 (stereo not given) | 3.42% (inactive)
CC(C)(C)C1CCC(=NNC(=O)C2COc3ccccc3O2)CC1 (stereo not given) | 2.24% (inactive)
Cc1[nH]nc2c1C(c1cccs1)C1=C(CC(C)(C)CC1=O)N2 (stereo not given) | -4.07% (inactive)
CCn1ncc([N+](=O)[O-])c1C(=O)N1CCCC1 | 3% (inactive)
CCCn1cnc2cc(NCc3ccccc3O)ccc21 | 29.1% (inactive)
COc1cccc(CNc2ccc3c(c2)ncn3C)c1OC | 8% (inactive)

SMILES | inhibition
N/C(=N\OC(=O)c1ccc([N+](=O)[O-])cc1)c1cccnc1 | 8.92% (inactive)
CC(C)(C)C1=C(C#N)C(c2cc3c(cc2Br)OCO3)C(C#N)=C(N)O1 (stereo not given) | -2.53% (inactive)
O=C(Nc1ccc(N2CCN(C(=O)c3cccs3)CC2)cc1)c1ccccc1Cl | 1.86% (inactive)
Cc1cccc(NC(=O)c2ccc(C3SCC(=O)N3CCc3ccccc3)cc2)c1 (stereo not given) | 0.15% (inactive)
CC(=O)Nc1ccc(NC(=O)c2ccc(C3SCC(=O)N3CCc3ccccc3)cc2)cc1 (stereo not given) | 15.4% (inactive)
Oc1cc(Nc2ccncc2)cc2cccnc12 | 13.8% (inactive)
Oc1cc(NCc2ccc(F)cc2)cc2cccnc12 | 8.32% (inactive)
CC(C)n1nnc(-c2ccc(OCc3ccccc3F)cc2)n1 | 8.81% (inactive)
COc1cccc(NC(=O)CNC(=O)Cn2cnc3sc(C)c(C)c3c2=O)c1 | -5.96% (inactive)
COc1ccc(NC(=O)CNC(=O)Cn2cnc3sc4c(c3c2=O)CCCC4)cc1OC | 9.66% (inactive)
O=C(O)CCc1ccc(-c2ccccc2)o1 | -1.56% (inactive)
COc1ccccc1-c1ccc(SCC(=O)NC2CCCC2)nn1 | -0.31% (inactive)
O=C(C#Cc1cccc([N+](=O)[O-])c1)c1ccccc1 | 6.12% (inactive)
Nc1ccccc1C#Cc1ccccc1 | -9.91% (inactive)
CC1CCCC(NC(=O)CN(C)CC(=O)Nc2ccc(F)cc2)C1C (stereo not given) | -12.8% (inactive)
Nc1nnc(SCC(=O)OCC(=O)Nc2ccccc2)s1 | -4.86% (inactive)
O=C(CNS(=O)(=O)c1ccccc1)N1CCN(Cc2ccccc2)CC1 | -2.28% (inactive)
CCCCS(=O)(=O)/C=C\C1C2C=CC(C2)C1S(=O)(=O)CCCC (stereo not given) | 0.63% (inactive)
CCCCS(=O)(=O)/C=C/[C@H]1[C@H](S(=O)(=O)CCCC)[C@H]2C=C[C@@H]1C2 | 1.49% (inactive)
COCc1ccc(-c2c(-c3ccsc3)sc3ccccc23)cc1 | 6.72% (inactive)
Oc1ccc(-c2c(-c3ccsc3)sc3ccccc23)cc1 | 28.2% (inactive)
CCN1CCN(c2ccc(NC(=O)c3cccc(F)c3)cc2Cl)CC1 | 4.34% (inactive)
CC(C)(C)C(=O)N1CCN(c2nc3ccc(Cl)cc3s2)CC1 | 13.8% (inactive)
CN(Cc1cn(C)nc1-c1cccc(Cl)c1)Cc1nccn1C | -10.3% (inactive)

SMILES | inhibition
Cc1ccc(-n2cc(CN(C)CCc3cn[nH]c3)c(-c3cccc(C)c3)n2)cc1 | 19.1% (inactive)
Cc1ccc(NC2=C/C(=N/S(=O)(=O)c3cccs3)c3ccccc3C2=O)cc1 | 62.9% (inactive)
Cc1ccc(NC2=C/C(=N/S(=O)(=O)c3cccs3)c3ccccc3C2=O)cc1C | 5.44% (inactive)
COc1ccc(Cl)cc1NC(=O)Nc1ccc(Br)cn1 | 5.18% (inactive)
CC(Oc1ccc(-c2nccc(-c3ccccn3)n2)cc1)C(=O)NN (stereo not given) | -4.92% (inactive)
O=C(O)COc1ccc(-c2nccc(-c3ccccn3)n2)cc1 | 0.08% (inactive)
CC(=O)CSc1nc2ccccc2s1 | -0.04% (inactive)
O=C(CSc1nc2ccccc2s1)CSc1nc2ccccc2s1 | 12% (inactive)
c1ccc(-c2nc3ccccc3c3nc4ccccc4n23)cc1 | -1.99% (inactive)
FC(F)(F)c1nc2ccccc2c2nc3ccccc3n12 | 9.4% (inactive)
COC(=O)CCNC(=O)c1ccc2nc(Cc3ccc(OC)c(OC)c3)oc2c1 | -1.6% (inactive)
COc1ccc(Cc2nc3ccc(C(=O)NCCSC)cc3o2)cc1 | 2.47% (inactive)
C/C(=N\NC(=O)C1CC1c1ccccc1)c1ccc(C)s1 (stereo not given) | -2.49% (inactive)
CCOC(=O)Cc1nn(Cc2nc(-c3ccc(C)cc3)cs2)c(=O)c2ccccc12 | -4.15% (inactive)
Cn1nc(-c2ccc(OCC(N)=O)cc2)c2ccccc2c1=O | -19.8% (inactive)
CNC(=O)COc1ccc(-c2nn(C)c(=O)c3ccccc23)cc1 | -7.66% (inactive)
CCOC(=O)N1CCN(S(=O)(=O)c2ccc(C(=O)Nc3nc4c(s3)CC(C)CC4)cc2)CC1 (stereo not given) | 16.7% (inactive)
C#CCn1cnc2c(oc3ccccc32)c1=O | 2.24% (inactive)
COc1ccc(Br)cc1-c1nc(CCl)cs1 | 60.4% (inactive)
Cc1cc(C)n2nc(CC#N)c(C#N)c2n1 | 1.45% (inactive)
N#C/C(=C\c1ccccn1)c1ccccn1 | -3.85% (inactive)
CCc1ccc(N2C(=O)CN(Cc3cccs3)C2=S)cc1 | 38.7% (inactive)
COc1ccc(OCc2nc(N)nc(Nc3ccccc3OC)n2)cc1 | 2.69% (inactive)
COc1ccccc1Nc1nc(N)nc(CN2CCN(Cc3ccccc3)CC2)n1 | 43.2% (inactive)

SMILES | inhibition
O=C(CNC(=O)c1ccc(Br)o1)NC12CC3CC(CC(C3)C1)C2 | 5.74% (inactive)
COc1ccc(CN2C(=NC(=O)COc3ccccc3)SC3CS(=O)(=O)CC32)cc1 (stereo not given) | -7.1% (inactive)
Cc1cc(C)n2nc(SCCCC(=O)c3ccc(F)cc3)nc2n1 | -9.89% (inactive)
NC(=O)c1[nH]cnc1N | -17.9% (inactive) and 7.5% (inactive)
CN(C)N=Nc1ccc2nc[nH]c2c1 | -2.52% (inactive)
O=C1CCCCN1CCC(=O)N1CCCC(N2CCN(c3cccc(Cl)c3)CC2)C1 (stereo not given) | -10.9% (inactive)
O=C(NNC(=O)C1CC(c2cccs2)=NO1)Nc1ccc(Cl)cc1 (stereo not given) | -0.49% (inactive)
Cc1cc(=O)[nH]c(SCC(=O)N(CCC#N)c2ccccc2)c1C#N | -2.5% (inactive)
CCCCNC(=S)N1CCn2cccc2C1c1cccnc1 (stereo not given) | -0.76% (inactive)
C=C1C(=O)[C@@]23[C@H](O)C[C@@H]4C(C)(C)CC[C@H](O)[C@]4(C)[C@@H]2C[C@H](O)[C@@H]1[C@H]3O | 62.1% (inactive)
COc1cc(-c2ccc3c(=O)c4ccccc4sc3c2)cc(OC)c1OC | 8.35% (inactive)
CCOC(=O)c1c(C)oc2ccc(NS(=O)(=O)c3ccc4c5c(cccc35)C(=O)N4)cc12 | 62.7% (inactive)
Cc1oc2c(cc(NS(=O)(=O)c3ccc4c5c(cccc35)C(=O)N4)c3ccccc32)c1C(=O)OC(C)C | 51% (inactive)
Nc1nc(SCc2ccccc2)ns1 | 15% (inactive)
Nc1nc(SCc2ccc(Cl)cc2Cl)ns1 | 22.1% (inactive)
CC1(C)CC[C@]2(C(=O)O[C@@H]3OC(CO)[C@@H](O)[C@H](O)[C@H]3O)CC[C@]3(C)C(=CCC4[C@@]5(C)CC[C@H](O[C@@H]6OC(C(=O)O)[C@@H](O)[C@H](O)[C@H]6O)C(C)(C)C5CC[C@]43C)[C@@H]2C1 (stereo not given in full) | 1.92% (inactive)
CN(CC(=O)Nc1cccc(F)c1)C(=O)c1ccc(-c2cccc(C(F)(F)F)c2)o1 | 0.48% (inactive)
CCOc1ccccc1N(CC(=O)Nc1cccc2ccccc12)S(C)(=O)=O | -0.92% (inactive)
CC1(C)Cc2c(c(N3CCOCC3)nc3sc4c(NCCN5CCOCC5)nnnc4c23)CS1 | 36.9% (inactive)
CC1(C)Cc2c(c(N3CCOCC3)nc3sc4c(NCC5CCCO5)nnnc4c23)CS1 (stereo not given) | 11.7% (inactive)
O=S(=O)(NC1=NCCC1)c1cccc(NS(=O)(=O)c2ccc(OC(F)(F)F)cc2)c1 | -9.41% (inactive)
COc1ccccc1N(CC(=O)NCCc1ccccc1)C(=O)CCC(=O)Nc1ccccn1 | -2.52% (inactive)
COc1ccc(NC(=O)N2CCC3(CC2)OCCO3)cc1OC | 1.68% (inactive)
